Experiment [1] is described as follows: inhibitors of TNFa-induced NFkB p65 translocation, primary screen, imaging, HUVEC, MLSMR starter and 10KST1 sets (AID 438;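 active = inhibition above 20% together with a positive visual image hit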;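 note: compound added about 3h40 before a 20 min TNFalpha stimulation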;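 for inhibition: signal is the nuclear over cytoplasmic p65 intensity ratio per well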). As to conditions: HUVEC TNFa-induced p65 nuclear translocation; cell count: measured here: nuclei count (cytotoxicity indicator), at 2.08 µM; inhibition: at 2 µM, stronger effect = higher value, 0% TNFa-plus-vehicle, 100% no-TNFa wells.
A short description of experiment [2]: reduction of polyQ htt aggregates in cells – imaging, exon1htt(103Q)mCFP cells, high-content imaging, primary screen (AID 483;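 active = visual image review flags a hit and inhibition of aggregation exceeds 20%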;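 note: compound exposure lasted 3 days before fixation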;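 for nuclei count: percent of the per-plate median nuclei count of sample wells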). As to conditions: exon1htt(103Q)mCFP cell line, aggregate imaging, at 2 µM; inhibition of aggregation: stronger effect = higher value; nuclei count: measured here: cell count, toxicity.
Experiment [3] in a line: endothelial E-selectin expression blockers – imaging, HUVEC, immunofluorescence, MLSMR starter and 10KST1 sets, primary screen (AID 487).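 For inhibition: signal is fraction of cell area covered by stained E-selectin grains.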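 For nuclei count: 100% = median nuclei count of all wells on the same plate.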 As to conditions: HUVEC TNFalpha-induced E-selectin immunofluorescence imaging, at 2 µM; inhibition: stronger effect = higher value; nuclei count: measured here: cell number, toxicity.
Experiment [4] addresses Voltage-gated potassium channel subunit beta-2 (Rattus norvegicus) (UniProt P62483). Nature of the experiment: inhibitors of rat Kvbeta2 reductase activity – biochemical, NADPH fluorescence, primary screen (AID 622;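 active = fluorescence slope higher than the sample average by over 3 SD, cut at about -0.22 in these data, passing the limit was not always enough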;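 note: slope of raw intensity against log time taken from 70 to 1610 s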). The conditions noted are these: recombinant KvBeta, 4-cyanobenzaldehyde reduction, at 10 µM, stronger effect = higher value.
For experiment [5] the target is unchanged. In words: enhancers of rat Kvbeta2 NADPH turnover – biochemical, NADPH fluorescence, primary screen (AID 623;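 active = NADPH fluorescence slope more negative than the mean of all samples by about 3 SD, 99.7% confidence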;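 note: fluorescence intensity change per second fitted from 20 to 320 s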). As to conditions: Recombinant KvBeta, NADPH fluorescence decrease slope, 10 min; at 10 µM; stronger effect = lower value.
For experiment [6], the target named is Alpha-2C adrenergic receptor (Homo sapiens) (UniProt P18825). Nature of the experiment: compounds altering alpha2C-coupled GIRK flux – cell-based, HEK293 alpha2C/GIRK1/2, thallium flux, primary screen (AID 624;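 active = fluorescence slope after compound addition differing from the mean of all screened samples at 99.7% confidence, in either direction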;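 note: slope of fluorescence ratio to pre-addition baseline per second over 15 to 24 s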). As to conditions: thallium flux BTC fluorescence, at 10 µM, actives lie on both sides.
Sequence of Alpha-2C adrenergic receptor (Homo sapiens) (P18825 whole entry, looked up): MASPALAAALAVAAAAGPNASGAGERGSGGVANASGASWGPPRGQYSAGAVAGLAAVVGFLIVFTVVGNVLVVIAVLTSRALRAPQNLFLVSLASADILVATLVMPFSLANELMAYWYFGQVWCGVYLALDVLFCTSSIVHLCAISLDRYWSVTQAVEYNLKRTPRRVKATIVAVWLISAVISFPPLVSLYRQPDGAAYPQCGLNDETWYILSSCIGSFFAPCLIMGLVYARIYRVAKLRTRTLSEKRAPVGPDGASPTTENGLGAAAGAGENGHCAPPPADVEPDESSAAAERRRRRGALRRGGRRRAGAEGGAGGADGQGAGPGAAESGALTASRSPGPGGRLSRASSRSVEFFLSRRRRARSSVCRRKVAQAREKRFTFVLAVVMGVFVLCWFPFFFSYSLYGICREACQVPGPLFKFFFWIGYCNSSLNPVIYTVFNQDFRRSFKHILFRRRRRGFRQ
A short description of experiment [7]: blockers of RIG-like receptor reporter activation – cell-based, Sendai virus stimulus, luciferase, 10K MLSCN set, TLR/RLR signaling modifier project, primary screen (AID 602276;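 active = inhibition at or above 50% at 10 µM; inactive = inhibition below 50%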;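 note: firefly luciferase from ISG56 promoter only with Renilla not read in this screen; 0% = Sendai virus plus DMSO and 100% = medium plus DMSO without virus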). The conditions noted are these: HEK293 RL24 IRF3 luciferase reporter, at 10 µM, stronger effect = higher value.
The nature of experiment [8]: TLR3 IRF3 reporter activation blockers – cell-based, poly I:C stimulus, luciferase, 10K MLSCN set, primary screen (AID 602277;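 active = inhibition of the reporter signal at or above 50%; inactive = inhibition below 50%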). As to conditions: HEK293-TLR3 RL24 IRF3 luciferase reporter, at 10 µM, stronger effect = higher value.

Activity calls are given as the source filed them.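 Rule for the calls, unless noted: active = visually confirmed hit in the image check and inhibition above 20%; inconclusive = visually confirmed hit but inhibition not above 20%; inactive = no visual hit in the image check.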

Sequence of Voltage-gated potassium channel subunit beta-2 (Rattus norvegicus) (P62483 whole entry, looked up): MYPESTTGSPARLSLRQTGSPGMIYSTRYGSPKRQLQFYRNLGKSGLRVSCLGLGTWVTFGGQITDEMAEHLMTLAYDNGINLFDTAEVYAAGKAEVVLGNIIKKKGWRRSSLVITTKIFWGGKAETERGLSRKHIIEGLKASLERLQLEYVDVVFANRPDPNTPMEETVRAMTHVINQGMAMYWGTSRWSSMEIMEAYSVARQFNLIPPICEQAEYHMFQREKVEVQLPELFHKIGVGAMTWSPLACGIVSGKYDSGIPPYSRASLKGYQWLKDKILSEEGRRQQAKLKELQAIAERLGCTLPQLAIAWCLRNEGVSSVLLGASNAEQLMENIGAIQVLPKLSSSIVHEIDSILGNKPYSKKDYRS

In the case of `O=S(=O)(Nc1nc2ccccc2nc1NCc1ccco1)c1ccc(Cl)cc1`, the cell count in experiment [1] was 481. For the same molecule, the inhibition in experiment [1] was 0.9% (inactive); in experiment [3], 8.2% (inactive); in experiment [7], 19.4% (inactive); in experiment [8], 18.7% (inactive). The inhibition of aggregation in experiment [2] is 4.8% (inactive). For the same molecule, the nuclei count turned out to be 101% in experiment [2] and 129% in experiment [3]. The fluorescence slope in experiment [4] was -0.448 (inactive). For the same molecule, the NADPH fluorescence slope in experiment [5] is -6.1e-05 (inactive). For the same molecule, in experiment [6], the slope was 0.00347 (inactive).

As to `Nc1nnc(C(=O)c2ccccc2N)s1`, the cell count in experiment [1] amounted to 384. In addition, the inhibition in experiment [1] is -5.3% (inactive); in experiment [3], -41.8% (inactive); in experiment [7], -1.19% (inactive); in experiment [8], -4.86% (inactive). The inhibition of aggregation in experiment [2] is -21% (inactive). Further, the nuclei count in experiment [2] amounted to 99.9%; in experiment [3], 106%. For the same molecule, in experiment [4], the fluorescence slope is -0.438 (inactive). Further, in experiment [5], the NADPH fluorescence slope was -0.000136 (inactive). The slope in experiment [6] is 0.00502 (inactive).

As to `Cc1cccc2cc(CN(CCN3CCCC3)C(=O)NC3CCCCC3)c(=O)[nH]c12`, in experiment [1], the cell count turned out to be 641. In addition, the inhibition in experiment [1] is -7.5% (inactive); in experiment [3], -7.3% (inactive); in experiment [7], 12.6% (inactive); in experiment [8], 38.4% (inactive). Moreover, the inhibition of aggregation in experiment [2] is -0.1% (inactive). In addition, the nuclei count worked out at 84.8% in experiment [2] and 97% in experiment [3]. In addition, the fluorescence slope in experiment [4] was -0.428 (inactive). Further, in experiment [5], the NADPH fluorescence slope is 1e-05 (inactive). Moreover, in experiment [6], the slope is 0.00641 (inactive).

With `COC(=O)CCn1nnc(-c2cccs2)n1`, in experiment [1], the cell count was found to be 547. Besides, the inhibition in experiment [1] was -6.8% (inactive); in experiment [3] it was -34.8% (inactive); in experiment [7], -2.1% (inactive); in experiment [8], -22% (inactive). Moreover, the inhibition of aggregation in experiment [2] was 7.6% (inactive). Also, the results for the nuclei count in experiment [2] and in experiment [3] were 110% and 96%, respectively. For the same molecule, the fluorescence slope in experiment [4] was -0.598 (inactive). For the same molecule, the NADPH fluorescence slope in experiment [5] was -5.1e-05 (inactive). Moreover, in experiment [6], the slope was 0.00439 (inactive).

`COc1ccc(C2CC(=O)C3=C(C2)Nc2ccccc2N(C(=O)C2CC2)C3c2cccnc2)cc1OC` (centres undefined): in experiment [1], the cell count was 683. The inhibition was -10.9% (inactive) in experiment [1], 0.8% (inactive) in experiment [3], 10.6% (inactive) in experiment [7] and 17.6% (inactive) in experiment [8]. For the same molecule, in experiment [2], the inhibition of aggregation is -43.4% (inactive). Further, the nuclei count stood at 87.2% in experiment [2] and 98.6% in experiment [3]. The fluorescence slope in experiment [4] is -0.367 (inactive). Moreover, the NADPH fluorescence slope in experiment [5] was 7.5e-06 (inactive). Also, in experiment [6], the slope is 0.00392 (inactive).

For `CCc1cccc2c(=O)c(C(=O)N3CCCCCC3)c[nH]c12`, in experiment [1], the cell count came to 538. Moreover, the inhibition in experiment [1] was -26.5% (inactive); in experiment [3] it was -31% (inactive); in experiment [7], 4.31% (inactive); in experiment [8], -4.51% (inactive). The inhibition of aggregation in experiment [2] was 7.9% (inactive). The nuclei count in experiment [2] was determined as 87.7%; in experiment [3], 94.3%. Also, the fluorescence slope in experiment [4] is -0.513 (inactive). Moreover, the NADPH fluorescence slope in experiment [5] was -5.1e-05 (inactive). Further, the slope in experiment [6] was 0.0048 (inactive).

Consider `Clc1ccc(-n2nnnc2Sc2ncnc3sccc23)cc1`, for which, in experiment [1], the cell count is 530. For the same molecule, the inhibition was -9% (inactive) in experiment [1], -12.2% (inactive) in experiment [3], 5.22% (inactive) in experiment [7] and 66.8% (active) in experiment [8]. For the same molecule, the inhibition of aggregation in experiment [2] is -12.2% (inactive). Further, the nuclei count in experiment [2] was 107%; in experiment [3] it was 122%. The fluorescence slope in experiment [4] is -0.528 (inactive). For the same molecule, in experiment [5], the NADPH fluorescence slope was -4.1e-05 (inactive). In experiment [6], the slope was 0.00502 (inactive).

Regarding `Nc1nc2ccccc2n1C(=O)CCc1ccccc1`, the cell count in experiment [1] was determined as 663. For the same molecule, the inhibition in experiment [1] is -1.2% (inactive); in experiment [3] it was -36.3% (inactive); in experiment [7], -24.1% (inactive); in experiment [8], -73.1% (inactive). Besides, in experiment [2], the inhibition of aggregation is -11.5% (inactive). Further, the nuclei count in experiment [2] is 69%; in experiment [3], 125%. The fluorescence slope in experiment [4] was -0.396 (inactive). In addition, in experiment [5], the NADPH fluorescence slope was -3.8e-05 (inactive). The slope in experiment [6] was 0.0047 (inactive).

Turning to `CCOc1ccc(Cn2nnc(C(=O)NCc3ccc(OC)cc3)c2N)cc1`, the cell count in experiment [1] is 509. Besides, the inhibition in experiment [1] was -1.3% (inactive); in experiment [3] it was -22.4% (inactive); in experiment [7], 17.5% (inactive); in experiment [8], 30.1% (inactive). Moreover, the inhibition of aggregation in experiment [2] was 15.4% (inactive). The nuclei count in experiment [2] came out at 72.5%; in experiment [3], 100%. Moreover, the fluorescence slope in experiment [4] was -0.536 (inactive). In experiment [5], the NADPH fluorescence slope was -2.2e-06 (inactive). The slope in experiment [6] was 0.00681 (inactive).

`O=C1CC(Cc2ccccc2)C(=O)N1CCCn1ccnc1` (centres undefined): the cell count in experiment [1] stood at 429. In addition, the inhibition in experiment [1] was -4.9% (inactive); in experiment [3], 36.4% (inactive); in experiment [7], 17.7% (inactive); in experiment [8] it was 25% (inactive). In experiment [2], the inhibition of aggregation is 10.8% (inactive). Also, the nuclei count in experiment [2] turned out to be 100%; in experiment [3], 102%. Also, the fluorescence slope in experiment [4] was -0.346 (inactive). Moreover, in experiment [5], the NADPH fluorescence slope is -6e-05 (inactive). Besides, the slope in experiment [6] is 0.00527 (inactive).

With `Cc1nnc(N2C(=O)c3oc4ccccc4c(=O)c3C2c2ccco2)s1` (centres undefined), the cell count in experiment [1] was determined as 804. The inhibition in experiment [1] is -5.5% (inactive); in experiment [3], -28.9% (inactive); in experiment [7], 12.3% (inactive); in experiment [8], 13.8% (inactive). In addition, the inhibition of aggregation in experiment [2] was 8.3% (inactive). The results for the nuclei count in experiment [2] and in experiment [3] were 98.1% and 124%, respectively. In experiment [4], the fluorescence slope was -0.579 (inactive). For the same molecule, the NADPH fluorescence slope in experiment [5] is -2.5e-05 (inactive). Also, the slope in experiment [6] was 0.00589 (inactive).

As for `Cn1c(-c2ccc(F)cc2)cnc1SCC(=O)Nc1ccccc1N1CCOCC1`, the cell count in experiment [1] was determined as 458. Moreover, the inhibition in experiment [1] is 1.4% (inactive); in experiment [3] it was -76.1% (inactive); in experiment [7], -29.2% (inactive); in experiment [8], -99% (inactive). Moreover, the inhibition of aggregation in experiment [2] was 53.7% (active). For the same molecule, the nuclei count in experiment [2] was determined as 63.3%; in experiment [3], 90.4%. For the same molecule, the fluorescence slope in experiment [4] was -0.31 (inactive). Moreover, in experiment [5], the NADPH fluorescence slope is -2.7e-05 (inactive). For the same molecule, in experiment [6], the slope was 0.00572 (inactive).

In the case of `C=CCSC1=C(C#N)C(c2ccccc2)CC(=O)N1` (centres undefined), the cell count in experiment [1] is 486. For the same molecule, the inhibition was -1.6% (inactive) in experiment [1], -112% (inactive) in experiment [3], 6.68% (inactive) in experiment [7] and 8.17% (inactive) in experiment [8]. Further, the inhibition of aggregation in experiment [2] was 1.6% (inactive). In addition, the nuclei count came out at 101% in experiment [2] and 104% in experiment [3]. Further, the fluorescence slope in experiment [4] is -0.527 (inactive). Further, the NADPH fluorescence slope in experiment [5] is 8.1e-07 (inactive). The slope in experiment [6] was 0.00534 (inactive).

Take `Cc1cc(C(=O)COC(=O)C2COc3ccccc3O2)c(C)n1CC1CCCO1` (centres undefined): the cell count in experiment [1] is 460. The inhibition in experiment [1] is 0.5% (inactive); in experiment [3], -126% (inactive); in experiment [7] it was 6.89% (inactive); in experiment [8] it was 22.4% (inactive). Further, the inhibition of aggregation in experiment [2] is 19.3% (inactive). Moreover, the nuclei count in experiment [2] amounted to 81.4%; in experiment [3] it was 119%. Also, the fluorescence slope in experiment [4] is -0.373 (inactive). Besides, the NADPH fluorescence slope in experiment [5] is -4.2e-05 (inactive). Also, in experiment [6], the slope was 0.00612 (inactive).

The values above are taken from PubChem BioAssay.
